According to PubChem BioAssay (NCI):
Compounds without any hit were thinned out: in the full panel of roughly 83,000, 20% have a hit.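 A percent growth of 40 corresponds to 60% growth inhibition; 0 means no net growth; -100 means all cells died. Active threshold: below 10.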 The source made the active and inactive calls.

What was measured:
Experiment in all cases: NCI-60 one-dose screen, 48 h (100 = growth as untreated, 0 = no growth, -100 = all killed)
Details in all cases: 10 µM unless noted
SK-MEL-2 melanoma = system: SK-MEL-2 melanoma
EKVX NSCLC = system: EKVX NSCLC
SN12C renal = system: SN12C renal
UO-31 renal = system: UO-31 renal
TK-10 renal = system: TK-10 renal
ACHN renal = system: ACHN renal
CAKI-1 renal = system: CAKI-1 renal
A498 renal = system: A498 renal
CCRF-CEM leukemia = system: CCRF-CEM leukemia
MOLT-4 leukemia = system: MOLT-4 leukemia

Measured: growth

CC(C)(C)n1cc(-c2ccnc(NCCNS(=O)(=O)c3ccc(C(F)(F)F)cc3)c2)c(-c2ccccc2)n1
inactive: SK-MEL-2 melanoma 105% | EKVX NSCLC 73.9% | SN12C renal 86% | UO-31 renal 58.9% | TK-10 renal 104% | ACHN renal 102% | CAKI-1 renal 90.6% | A498 renal 61.7% | CCRF-CEM leukemia 74.6% | MOLT-4 leukemia 72.2%

O=C(OCC(O)C(=O)NC12CC3CC(CC(C3)C1)C2)c1cccc(Br)c1 (stereo not given)
inactive: SK-MEL-2 melanoma 103% | EKVX NSCLC 96.4% | SN12C renal 102% | UO-31 renal 84.9% | TK-10 renal 109% | ACHN renal 101% | CAKI-1 renal 96.2% | A498 renal 94.4% | CCRF-CEM leukemia 81.9% | MOLT-4 leukemia 87%

CCNc1nc(-c2ccc(Cl)c(OC)c2)c(-c2ccnc(NCCNS(=O)(=O)c3ccc(Cl)cc3)n2)s1
inactive: EKVX NSCLC 34.9% | SN12C renal 36.1% | UO-31 renal 40.8% | TK-10 renal 22.5% | ACHN renal 33.7% | CAKI-1 renal 30.4% | A498 renal 18.6% | CCRF-CEM leukemia 21.4% | MOLT-4 leukemia 11.2%
active: SK-MEL-2 melanoma -30%

CCCCCCC/C=N/NC(=O)c1ccc(-n2cc(-c3ccccc3)nn2)cc1
inactive: SK-MEL-2 melanoma 98.9% | EKVX NSCLC 90.5% | SN12C renal 93.4% | UO-31 renal 71% | TK-10 renal 110% | ACHN renal 79.1% | CAKI-1 renal 75.8% | A498 renal 90.1% | CCRF-CEM leukemia 86.3% | MOLT-4 leukemia 85.9%

COC(=O)[C@@H](Cc1c[nH]c2ccccc12)NC(=O)[C@H](Cc1ccccc1)NCc1ccncc1
inactive: SK-MEL-2 melanoma 77.7% | EKVX NSCLC 103% | SN12C renal 100% | UO-31 renal 71.9% | TK-10 renal 98.1% | ACHN renal 109% | CAKI-1 renal 91.9% | A498 renal 100% | CCRF-CEM leukemia 90.3% | MOLT-4 leukemia 92.5%

O=C(CSc1nc(-c2ccccc2)cn1-c1ccc(Cl)cc1)c1ccc([N+](=O)[O-])cc1
inactive: SK-MEL-2 melanoma 86.9% | EKVX NSCLC 92.7% | SN12C renal 86.5% | UO-31 renal 59.7% | TK-10 renal 96.4% | ACHN renal 95.1% | CAKI-1 renal 89% | A498 renal 74.6% | CCRF-CEM leukemia 83.2% | MOLT-4 leukemia 68.4%

C=C(C)[C@@H]1CC[C@]2(COC(=O)c3cccnc3)CC[C@]3(C)[C@H](CC[C@@H]4[C@@]5(C)CCCN(C(=O)c6cccnc6)C(C)(C)[C@@H]5CC[C@]43C)[C@@H]12
inactive: SK-MEL-2 melanoma 65.3% | EKVX NSCLC 49.6% | SN12C renal 38.1% | UO-31 renal 35.9% | TK-10 renal 51.8% | ACHN renal 29.5% | CAKI-1 renal 32.6% | A498 renal 46.7% | CCRF-CEM leukemia 24.9% | MOLT-4 leukemia 23.6%

CCN(CC)CCCNC(=O)c1c2c(n3ccccc13)C(=O)c1ncccc1C2=O
active: SK-MEL-2 melanoma -55.3% | EKVX NSCLC -84.5% | SN12C renal -56% | UO-31 renal -19.8% | TK-10 renal -0.124% | ACHN renal -34.5% | A498 renal -73% | CCRF-CEM leukemia -36.2% | MOLT-4 leukemia -40.6%
inactive: CAKI-1 renal 11.8%

O=C(Nc1ccc2c(c1)-c1ccccc1C2)C1CC(=O)N(c2ccc3c(c2)OCO3)C1 (stereo not given)
inactive: SK-MEL-2 melanoma 89.2% [50 µM] | EKVX NSCLC 78.1% [50 µM] | SN12C renal 73% [50 µM] | UO-31 renal 97.7% [50 µM] | TK-10 renal 60.6% [50 µM] | ACHN renal 64.5% [50 µM] | CAKI-1 renal 61% [50 µM] | A498 renal 26.1% [50 µM] | CCRF-CEM leukemia 100% [50 µM] | MOLT-4 leukemia 99.7% [50 µM]

Cc1cc([N+](=O)[O-])ccc1NC(=O)c1ccc2c(c1)nc(-c1ccccc1)n2C1CCCCC1
inactive: SK-MEL-2 melanoma 87.4% | EKVX NSCLC 73% | SN12C renal 98.6% | UO-31 renal 62.4% | TK-10 renal 84.3% | ACHN renal 89.6% | CAKI-1 renal 70.3% | A498 renal 122% | CCRF-CEM leukemia 68.5% | MOLT-4 leukemia 52%

CCOC(=O)CSc1nc2sc3c(c2c(=O)n1-c1ccccc1)CCCCC3
inactive: SK-MEL-2 melanoma 103% | EKVX NSCLC 103% | SN12C renal 95.1% | UO-31 renal 84.1% | TK-10 renal 102% | ACHN renal 102% | CAKI-1 renal 102% | A498 renal 105% | CCRF-CEM leukemia 97% | MOLT-4 leukemia 102%

Cn1ccnc1C(=O)/C=C/c1ccc(C(=O)Nc2c(F)c(F)c(F)c(F)c2F)cc1
active: SN12C renal 6.49% | UO-31 renal -81.7% | ACHN renal -43% | CAKI-1 renal 8.22% | CCRF-CEM leukemia 2.63% | MOLT-4 leukemia 2.64%
inactive: SK-MEL-2 melanoma 96.2% | EKVX NSCLC 25% | TK-10 renal 20.4% | A498 renal 76.7%

COC(=O)CCc1c(/C=C2\N=C(c3ccc[nH]3)C=C2OC)[nH]c(C)c1C(=O)OCc1ccccc1
active: SK-MEL-2 melanoma -27.8% | UO-31 renal -67.2% | ACHN renal 4.36% | CAKI-1 renal -3.87% | CCRF-CEM leukemia 1.47%
inactive: EKVX NSCLC 27.4% | SN12C renal 15.8% | TK-10 renal 18.4% | A498 renal 15.1% | MOLT-4 leukemia 16.9%

O=c1c(Cc2ccc(F)cc2)cc(-c2ccccc2)nn1C/C(=N/O)c1ccccc1
inactive: SK-MEL-2 melanoma 36.8% | EKVX NSCLC 29.1% | SN12C renal 17.2% | UO-31 renal 30.9% | TK-10 renal 63.5% | ACHN renal 40.3% | CAKI-1 renal 47% | CCRF-CEM leukemia 34.6% | MOLT-4 leukemia 16.1%
active: A498 renal 9.7%

CCN(CC)CCN1C(=O)c2c(c(C)c3c(oc4cc(OC)ccc43)c2C)C1=O
inactive: SK-MEL-2 melanoma 101% | EKVX NSCLC 93.5% | SN12C renal 32.2% | TK-10 renal 100% | ACHN renal 51% | CAKI-1 renal 78.2% | A498 renal 108% | MOLT-4 leukemia 61.1%
active: UO-31 renal -43.7% | CCRF-CEM leukemia -10.9%

Cc1[nH]c(C(=O)Nc2ccccc2OC2CCNC2)c(Cl)c1Cl (stereo not given)
inactive: SK-MEL-2 melanoma 96.5% | EKVX NSCLC 70.3% | SN12C renal 78.2% | UO-31 renal 45.5% | TK-10 renal 122% | ACHN renal 42.8% | CAKI-1 renal 76% | A498 renal 70.7% | CCRF-CEM leukemia 59.3% | MOLT-4 leukemia 87.8%

COc1ccc(N2C(=O)/C(=C/C(Cl)=C/c3ccc([N+](=O)[O-])cc3)SC2=S)cc1
inactive: SK-MEL-2 melanoma 37.4% | A498 renal 63.2%
active: EKVX NSCLC -3.04% | SN12C renal -3.33% | UO-31 renal -97.7% | TK-10 renal -26.7% | ACHN renal -68% | CAKI-1 renal 0.845% | CCRF-CEM leukemia 0.216% | MOLT-4 leukemia 2.36%

Clc1nc(N2CCC[N+]3(CC2)CC[N+]2(CCCNCC2)CC3)nc(N2CCC[N+]3(CC2)CC[N+]2(CCCNCC2)CC3)n1 (stereo not given)
inactive: SK-MEL-2 melanoma 106% | EKVX NSCLC 108% | SN12C renal 93.7% | UO-31 renal 97.9% | TK-10 renal 133% | ACHN renal 115% | CAKI-1 renal 65.1% | A498 renal 114% | CCRF-CEM leukemia 96.7% | MOLT-4 leukemia 92.3%

Cc1cc2nc(C(Cl)Cl)nc(-c3ccccc3)n2n1
inactive: SK-MEL-2 melanoma 110% | EKVX NSCLC 61% | SN12C renal 85.6% | UO-31 renal 75.1% | TK-10 renal 59.2% | ACHN renal 11.6% | CAKI-1 renal 35% | A498 renal 20.8% | CCRF-CEM leukemia 79.1% | MOLT-4 leukemia 53.1%

C=C1C(=O)O[C@H]2[C@H]1CC/C(COC(=O)NCc1ccc(Cn3c(=O)sn(CCCC)c3=O)cc1)=C\CC[C@@]1(C)O[C@@H]21
active: UO-31 renal 3.12% | CCRF-CEM leukemia -22.4% | MOLT-4 leukemia 1.1%
inactive: SK-MEL-2 melanoma 81.5% | EKVX NSCLC 91.1% | SN12C renal 49.5% | TK-10 renal 14.7% | ACHN renal 15.2% | CAKI-1 renal 40.6% | A498 renal 100%

COc1cc2c(c(OC)c1OC)C(=O)CC(c1cccc(C(=O)Nc3ccc(Br)cc3)c1)O2 (stereo not given)
active: CCRF-CEM leukemia 9.34% | MOLT-4 leukemia -0.848%
inactive: SK-MEL-2 melanoma 60.3% | EKVX NSCLC 63.5% | SN12C renal 51.1% | UO-31 renal 40.3% | TK-10 renal 75.2% | ACHN renal 63.9% | CAKI-1 renal 62% | A498 renal 40.3%

CCn1c2ccccc2c2cc(C(O)c3cccc4ncccc34)ccc21 (stereo not given)
inactive: SK-MEL-2 melanoma 51.5% | EKVX NSCLC 59.3% | SN12C renal 27.6% | UO-31 renal 11.9% | TK-10 renal 54.7% | ACHN renal 27.9% | CAKI-1 renal 43% | MOLT-4 leukemia 13.5%
active: A498 renal 8.73% | CCRF-CEM leukemia 8.21%

COc1ccc(/C=N/NC(=O)Cn2nnc3ccccc32)cc1
inactive: SK-MEL-2 melanoma 100% | EKVX NSCLC 101% | SN12C renal 86.6% | UO-31 renal 77.8% | TK-10 renal 111% | ACHN renal 94.6% | CAKI-1 renal 90.4% | A498 renal 98.4% | CCRF-CEM leukemia 106% | MOLT-4 leukemia 93%

CCOC(=O)/C=C1\S/C(=N\Nc2cc(=O)[nH]c3ccc(OC)cc23)N(c2ccccc2)C1=O
inactive: SK-MEL-2 melanoma 106% | EKVX NSCLC 106% | SN12C renal 96.8% | UO-31 renal 82.4% | TK-10 renal 117% | ACHN renal 96.8% | CAKI-1 renal 88.5% | A498 renal 112% | CCRF-CEM leukemia 65.1% | MOLT-4 leukemia 95.4%

COc1ccc2c(O)cc3c(c2c1)[C@H](CCl)CN3C(=O)c1cc2cc(NC(=O)CCN3CCOCC3)ccc2[se]1
active: SK-MEL-2 melanoma -84.3% | EKVX NSCLC -59.3% | SN12C renal -88.1% | UO-31 renal -46.9% | TK-10 renal -32.2% | ACHN renal -1.81% | CAKI-1 renal -26.3% | A498 renal -90.9%
inactive: CCRF-CEM leukemia 76% | MOLT-4 leukemia 74.2%

O=C(Oc1ccccc1)c1cc(O)c(O)c(O)c1
inactive: SK-MEL-2 melanoma 125% | EKVX NSCLC 52.2% | SN12C renal 66.1% | UO-31 renal 53.8% | TK-10 renal 81% | ACHN renal 62.6% | CAKI-1 renal 33.6% | A498 renal 87.3% | CCRF-CEM leukemia 26.6% | MOLT-4 leukemia 62.5%
